Bioassay records: PubChem, The Scripps Research Institute Molecular Screening Center
M1 PAM = potentiates human M1 receptor response to acetylcholine; P11229; CHO-K1 hM1, Fluo-8 calcium fluorescence, ACh EC20; 0% = ACh EC20, 100% = maximal ACh; activation, % at 3 µM; actives 0.088% (n = 360,000); AID 588819; in the data active means activation above about 19%, passing the limit was not always enough
Target sequence (P11229 whole entry, looked up): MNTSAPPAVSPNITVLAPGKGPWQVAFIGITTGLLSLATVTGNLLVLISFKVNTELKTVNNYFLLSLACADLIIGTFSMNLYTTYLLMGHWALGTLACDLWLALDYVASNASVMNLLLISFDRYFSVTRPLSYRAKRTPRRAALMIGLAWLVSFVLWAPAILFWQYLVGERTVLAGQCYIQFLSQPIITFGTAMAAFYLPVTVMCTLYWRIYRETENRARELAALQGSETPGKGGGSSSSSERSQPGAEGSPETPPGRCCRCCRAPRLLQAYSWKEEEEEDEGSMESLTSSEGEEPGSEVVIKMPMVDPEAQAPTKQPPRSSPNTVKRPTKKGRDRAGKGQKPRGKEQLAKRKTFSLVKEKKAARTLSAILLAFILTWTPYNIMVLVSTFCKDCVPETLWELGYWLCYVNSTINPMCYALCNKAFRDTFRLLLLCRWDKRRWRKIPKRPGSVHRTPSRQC
M1 antag = human CHRM1 antagonism. AID 588852. CHO-K1 hM1, Fluo-8 calcium fluorescence, ACh EC80 antagonist. P11229. inhibition, % at 3 µM. actives 1.3% (n = 360,000);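 active means percent inhibition above its own plate's cutoff, namely the mean of that plate's compound wells plus 3 SD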;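 further: peak over basal fluorescence ratio during 140 s after agonist addition; 0% = ACh EC80 plus DMSO and 100% = DMSO alone without agonist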
M1 ag parental = counter-screen for M1 agonists: effect in parental CHO-K1 cells. activation, % at 3 µM. AID 602248. actives 0.48% (n = 360,000). Fluo-8 calcium fluorescence; scaled to maximal ATP response, vehicle zero; in the data active means activation above about 15%;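 further: untransfected CHO-K1 host cells lacking M1 receptor as counterscreen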
CHO-K1 Ca antag = M1 antagonist counterscreen hit in parental CHO-K1 cells; AID 602250; actives 0.6% (n = 360,000); inhibition, % at 3 µM; ATP-induced calcium, Fluo-8 fluorescence;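 active means inhibition above a per-plate cutoff, the plate's mean sample inhibition plus 3 SD, cut at about 24% in these data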;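 further: 0% = DMSO plus EC80 ATP and 100% = DMSO alone without ATP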
CHRM1 agonist = human M1 muscarinic receptor agonism; P11229; CHO-K1 hM1, Fluo-8 calcium fluorescence, agonist mode; 0% DMSO, 100% acetylcholine EC100; activation, % at 3 µM; actives 0.33% (n = 360,000);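 active means activation above the run's mean compound activation plus 3 SD, cut at about 16% in these data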;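 further: peak over basal fluorescence ratio within a 140 s kinetic read after compound addition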
CHO-K1 Ca PAM = M1 PAM counterscreen hit in parental CHO-K1 cells; actives 0.02% (n = 360,000); ATP EC20, Fluo-8 calcium fluorescence; 0% at ATP EC20, 100% at ATP max; activation, % at 3 µM;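 active means activation above the run cutoff, the mean activation of all test compounds plus 3 SD, cut at about 40% in these data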;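 further: peak over basal fluorescence ratio in a 140 s read after ATP addition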
* marks the source's active call; other numbers are inactive results. Only some compounds are listed: those with a hit (about 2.3% of all), similar ones and a draw of the others.

What do the screens show for `Cc1ccc(S(=O)(=O)Nc2ccc(C(=O)N3CCCC3)cc2)cc1`?
M1 PAM: 5; M1 antag: 1; M1 ag parental: 2; CHO-K1 Ca antag: -7; CHRM1 agonist: -2; CHO-K1 Ca PAM: 13

What do the screens show for `CCCc1nnc(NC(=O)Cn2c(=O)oc3cc(Br)ccc32)s1`?
M1 PAM: -1; M1 antag: 0; M1 ag parental: 17*; CHO-K1 Ca antag: -11; CHRM1 agonist: 37*; CHO-K1 Ca PAM: 22

What do the screens show for `CCOC(=O)C1=C[C@@H](C(C)(C)C)N(S(=O)(=O)c2ccc(C)cc2)[C@H]1c1ccc(Cl)c(Cl)c1`?
M1 PAM: 2; M1 antag: 1; M1 ag parental: 3; CHO-K1 Ca antag: 22; CHRM1 agonist: -1; CHO-K1 Ca PAM: 0

How did Nc1c(N(CCC2=CCCCC2)C(=O)COc2ccc(F)cc2Cl)c(=O)[nH]c(=O)n1Cc1ccccc1 do in these assays?
M1 PAM: -4; M1 antag: 11; M1 ag parental: 0; CHO-K1 Ca antag: -10; CHRM1 agonist: -1; CHO-K1 Ca PAM: 3

How did CCCCCC(C)NC(=O)CN1C(=O)NC(C)(c2ccc3ccccc3c2)C1=O (stereo not drawn) do in these assays?
M1 PAM: 14; M1 antag: -4; M1 ag parental: 0; CHO-K1 Ca antag: 3; CHRM1 agonist: 18*; CHO-K1 Ca PAM: 12

Results for O=C(CSc1ccncc1)Nc1ccc2ccccc2c1 ?
M1 PAM: 9; M1 antag: 0; M1 ag parental: 4; CHO-K1 Ca antag: -6; CHRM1 agonist: -6; CHO-K1 Ca PAM: 9

How did CCc1nnc(NC(=O)C2c3ccccc3Oc3ccccc32)s1 do in these assays?
M1 PAM: -19; M1 antag: 37*; M1 ag parental: 7; CHO-K1 Ca antag: -20; CHRM1 agonist: 1; CHO-K1 Ca PAM: 35

Results for Fc1ccc2[nH]c3c(N4CCc5ccccc5C4)ncnc3c2c1 ?
M1 PAM: -15; M1 antag: 41*; M1 ag parental: 14; CHO-K1 Ca antag: 28*; CHRM1 agonist: 2; CHO-K1 Ca PAM: -16

How did O=C(NCc1ccc(N2CCCC2=O)cc1)c1cc(COc2c(F)cccc2F)on1 do in these assays?
M1 PAM: 4; M1 antag: -5; M1 ag parental: 9; CHO-K1 Ca antag: -6; CHRM1 agonist: -1; CHO-K1 Ca PAM: -1

Results for CCCCCC(=O)N1C[C@@H](n2cc(-c3ccc(F)cc3)nn2)[C@H](O)C[C@@H]1c1ccc(OC)cc1 ?
M1 PAM: -3; M1 antag: -6; M1 ag parental: 1; CHO-K1 Ca antag: 1; CHRM1 agonist: -3; CHO-K1 Ca PAM: 10

How did Cc1c(C(=O)OCC(=O)NCc2ccco2)oc2ccccc12 do in these assays?
M1 PAM: 3; M1 antag: -4; M1 ag parental: 1; CHO-K1 Ca antag: -18; CHRM1 agonist: -8; CHO-K1 Ca PAM: 18

Results for O=C(Nc1ccccc1)Nc1cccc(C(F)(F)F)c1 ?
M1 PAM: -23; M1 antag: 18; M1 ag parental: 11; CHO-K1 Ca antag: 30*; CHRM1 agonist: 5; CHO-K1 Ca PAM: -11

What do the screens show for `O=C(OCC1CCCN2CCCCC12)c1ccc2c(c1)OCO2` (stereo not drawn)?
M1 PAM: -19; M1 antag: 29*; M1 ag parental: 0; CHO-K1 Ca antag: 7; CHRM1 agonist: -9; CHO-K1 Ca PAM: 4

Results for O=S(=O)(/N=S1/CC=CCN1S(=O)(=O)c1ccccc1)c1ccccc1 (stereo not drawn) ?
M1 PAM: 12; M1 antag: -11; M1 ag parental: 12; CHO-K1 Ca antag: 10; CHRM1 agonist: 21*; CHO-K1 Ca PAM: 5

What do the screens show for `CCn1nc(C)c(CN2CCCC(CO)(Cc3cccc(Cl)c3)C2)c1C` (stereo not drawn)?
M1 PAM: -23; M1 antag: 54*; M1 ag parental: 2; CHO-K1 Ca antag: -14; CHRM1 agonist: -6; CHO-K1 Ca PAM: 8

How did OCc1ccccc1OCCCN1CCC(Cc2ccccc2)CC1 do in these assays?
M1 PAM: -20; M1 antag: 33*; M1 ag parental: 0; CHO-K1 Ca antag: 4; CHRM1 agonist: -9; CHO-K1 Ca PAM: -16

How did CC(C)(C)NC(=O)NC(=O)COC(=O)c1ccc(OC(F)F)cc1 do in these assays?
M1 PAM: -1; M1 antag: 4; M1 ag parental: 0; CHO-K1 Ca antag: 28*; CHRM1 agonist: -7; CHO-K1 Ca PAM: -11

How did O=C(c1ccc2c(c1)OCO2)C1CCCN(Cc2cc(F)ccc2-n2cccn2)C1 (stereo not drawn) do in these assays?
M1 PAM: 7; M1 antag: -9; M1 ag parental: 0; CHO-K1 Ca antag: -13; CHRM1 agonist: -8; CHO-K1 Ca PAM: 10

Results for Nc1cccnc1Oc1ccc(F)cc1 ?
M1 PAM: -7; M1 antag: 3; M1 ag parental: 4; CHO-K1 Ca antag: -10; CHRM1 agonist: -2; CHO-K1 Ca PAM: 8

How did CCOc1ccccc1NC(=O)C(OC(=O)c1cnc(C)cn1)c1ccccc1 (stereo not drawn) do in these assays?
M1 PAM: 6; M1 antag: -10; M1 ag parental: 0; CHO-K1 Ca antag: -12; CHRM1 agonist: -3; CHO-K1 Ca PAM: 46*

How did CCN=C1SC(C(=O)Nc2ccc(OCC)cc2)CC(=O)N1CC (stereo not drawn) do in these assays?
M1 PAM: -13; M1 antag: 17; M1 ag parental: 6; CHO-K1 Ca antag: 4; CHRM1 agonist: 2; CHO-K1 Ca PAM: 8

How did COc1cccc(C2SCC(=O)N2c2ccc(Cl)cc2)c1OC (stereo not drawn) do in these assays?
M1 PAM: -20; M1 antag: 51*; M1 ag parental: 0; CHO-K1 Ca antag: 0; CHRM1 agonist: -9; CHO-K1 Ca PAM: -4

Results for C[C@@H](NC(=O)c1nc[nH]c1C(=O)OCc1ccccc1)c1ccccc1 ?
M1 PAM: -9; M1 antag: 12; M1 ag parental: 0; CHO-K1 Ca antag: 4; CHRM1 agonist: -5; CHO-K1 Ca PAM: -12

Results for CC1=NNC(=O)C1C(c1cccc(O)c1)C(C#N)C#N (stereo not drawn) ?
M1 PAM: -9; M1 antag: 22; M1 ag parental: 1; CHO-K1 Ca antag: 29*; CHRM1 agonist: -3; CHO-K1 Ca PAM: -23

What do the screens show for `COc1cccc2c1Oc1ncccc1N(C(=O)CCC(=O)NCc1cccc(C)c1)C2`?
M1 PAM: 5; M1 antag: -5; M1 ag parental: 2; CHO-K1 Ca antag: -8; CHRM1 agonist: -5; CHO-K1 Ca PAM: 3
